Assay outcomes deposited in PubChem by National Center for Advancing Translational Sciences (NCATS).
DT40 TDP1 CPT – qHTS for Inhibitors of human tyrosyl-DNA phosphodiesterase 1 (TDP1): qHTS in cells in presence of CPT; 420,000 compounds, 12% hits; chicken DT40 Tdp1-/-;hTDP1 cells + 20 nM CPT, ATP luminescence, 48 h; Potency, µM (titrated, usually from 46.2 µM), inactives show at the top dose activity change, negative = growth inhibition, usual class: inhibitors; note: potency is the fitted concentration of half-maximal effect; % is set by controls: 0 for no effect and ±100 for the full control effect; nearly all actives have a fitted effect of over 55% in size
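Chicken DT40 Tdp1-/- cells complemented with human TDP1, 400 cells/well, exposed to compounds plus 20 nM camptothecin for at least 48 h at 37 C; viability read as ATP content by CellTiter-Glo luminescence.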
ClpP mod – qHTS Assay for Activators of ClpP | ATP-dependent Clp protease proteolytic subunit (Bacillus subtilis (strain 168)), P80244 | purified B. subtilis ClpP, FRET peptide cleavage, 20 min | Potency, µM (series often up to 57.5 µM), for the others: top-dose activity change, negative = active | 340,000 compounds, 1.9% hits | AID 651965, 2013; active = well fitted falling curve with a large enough effect; inconclusive = small, poorly fitted or top-dose-only effect; inactive = no such curve, though single readings can be large or run the other way; note: potency is the fitted concentration of half-maximal effect; the source files actives as falling curves though it sought activators and does not explain the sign; nearly all actives have a fitted effect of over 65% in size
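ClpP 10 microg/mL final, pH 8 Tris/KCl buffer with BSA, glycerol, Tween-20; compound pinned in; FRET-FV substrate; RT 20 min; Ex320/Em430; ΔFRET vs ADEP 5.8 microM, DMSO, no enzyme.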
TDP1 cell noCPT – qHTS for Inhibitors of human tyrosyl-DNA phosphodiesterase 1 (TDP1): qHTS in cells in absence of CPT; DT40 Tdp1-/- hTDP1 cells, no CPT, ATP luminescence, 48 h; Potency, µM (top dose mostly 46.2 µM), for inactives: at the highest dose activity change, negative = growth inhibition, usual class: inhibitors; 420,000 compounds, 15% hits; note: potency is the fitted concentration of half-maximal effect; % is set by controls: 0 for no effect and ±100 for the full control effect; nearly all actives have a fitted effect of over 55% in size
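Chicken DT40 Tdp1-/- cells stably complemented with human TDP1 were seeded at 400 cells/well with DMSO in place of 20 nM camptothecin. After compound pinning, cells grew at least 48 hr at 37 °C; viability read by CellTiter-Glo luminescence.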
IL-1B inflam inh – qHTS for Inhibitors of Inflammasome Signaling: IL-1-beta AlphaLISA Primary Screen; 360,000 compounds, 4.7% hits; THP-1 LPS/ATP IL-1B secretion, AlphaLISA, 16 h; stronger effect = lower value; activity change, % at 57.5 µM; in the data active = activity change below about -50%; inconclusive = mostly about -30% to -49%; note: % is set by controls: 0 for no effect and ±100 for the full control effect
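THP-1 cells pretreated 1 hr with compounds (up to 57.5 uM final), then stimulated with LPS (250 ng/mL final) plus ATP (1.25 mM final); secreted IL-1B measured by AlphaLISA after 16 hr, decreased signal indicating inhibition.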
D3 ag – qHTS of D3 Dopamine Receptor Agonist: qHTS. D(3) dopamine receptor (Homo sapiens), P35462. max activation, %. D3R DiscoveRx beta-arrestin cells, luminescence, 90 min. 410,000 compounds, 0.58% hits; in the data active = max activation above about 30%; note: 0% is about no effect
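Cells at 1500/well, incubated overnight, then treated with pinned compounds (dopamine as control) for 90 min at 37 degrees C. DiscoveRx reagent added for 30 - 60 minutes at room temperature; luminescence read.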
D3 antag – qHTS of D3 Dopamine Receptor Antagonist: qHTS; D(3) dopamine receptor (Homo sapiens), P35462; D3R cells, DiscoveRx beta-arrestin luminescence, antagonist mode; stronger effect = lower value; max response, negative = inhibition, %; 360,000 compounds, 2.5% hits; in the data active = max response below about -50%; inconclusive = no clear call, values can overlap the other calls; note: % is set by controls: 0 for no effect and ±100 for the full control effect
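Cells expressing the human receptor were seeded at 1500 cells/well, incubated overnight at 37 degrees C in 5% CO2, then exposed to library compounds with dopamine controls for 90 minutes at 37 degrees C before luminescent detection.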
The depositor's hits bear a star; ? = inconclusive; . = not tested or not shown. Only some compounds are listed: those with a hit (about 21% of all), similar ones and a draw of the others. Unless noted, calls come from the whole dose curve; as a rule, active = well fitted inhibition curve with a large enough effect; inconclusive = small, poorly fitted or top-dose-only effect; inactive = flat fitted curve, though single readings scatter.

SMILES | DT40 TDP1 CPT | ClpP mod | TDP1 cell noCPT | IL-1B inflam inh | D3 ag | D3 antag
O=C(N/N=C/c1cc([N+](=O)[O-])cc(Br)c1O)C12CC3CCC(CC(C3)C1)C2 | ? | -0.2% | 23.1µM* | 0.0 | -13.0 | -0.6
CSCCC(NC(=O)c1ccc(Cl)cc1Cl)C(=O)NCc1ccncc1 (centres undefined) | 0.8% | . | ? | -12.9 | -3.7 | -12.0
CCOc1ccc(CN2CCN(C(=O)c3cccc4ccccc34)CC2)cc1 | ? | -0.9% | ? | -83.1* | -10.9 | -22.0
O=C(CSC(=S)N1CCCC1)N1CCN(S(=O)(=O)c2ccccc2F)CC1 | 0.3% | -1.4% | 0.1% | -15.2 | -2.7 | 1.5
Cc1ccc(S(=O)(=O)N(C)c2ccc(C(=O)NCC(c3ccco3)N3CCCC3)cc2)cc1 (centres undefined) | ? | -3.4% | 16.4µM* | -16.8 | -1.3 | -28.1
CCN(C1CCCCC1)S(=O)(=O)c1ccc(OC)c(C)c1 | 14.6µM* | -3.4% | 16.4µM* | 18.7 | 2.3 | -23.9
CNC(=O)/C(C#N)=C/c1c(N2CCCCCC2)nc2ccccn2c1=O | -11.8% | 3.3% | -7.7% | -25.6 | 0.6 | 6.2
CCc1ccc(NC(=O)C2C3CCC(O3)C2C(=O)O)cc1 (centres undefined) | -1.1% | 1.7% | -16.4% | 0.0 | 2.1 | 35.6
O=c1c2cccnc2n(Cc2cccc(F)c2)c(=O)n1Cc1ccc(F)cc1 | ? | ? | ? | . | -2.7 | .
COc1ccccc1NC(=S)N(Cc1ccco1)Cc1cc2cccc(C)c2[nH]c1=O | ? | -8.2% | ? | -18.6 | -4.9 | -5.2
CC1=C(C(=O)N2CCCCCC2)CC(CC(=O)NCc2cccs2)C(=O)N1CCC1=CCCCC1 (centres undefined) | 16.4µM* | 0.2% | 23.1µM* | 0.0 | -15.7 | 0.0
O=C(Nc1cccc(NC(=O)c2cccs2)c1)c1ccc(F)cc1 | ? | . | ? | -61.0* | 0.4 | 4.1
CCOC(=O)c1cc2ccccc2n1C1CCN(C)CC1 | ? | -18.4% | 25.9µM* | -11.2 | -14.3 | -17.8
COC(=O)c1cccc(Nc2c(-c3ccc(O)c(OC)c3)nc3nc[nH]n23)c1 | ? | 0.0% | ? | . | -11.7 | .
CCc1noc(C)c1C(=O)NNC(=O)c1ccccc1Cl | -5.9% | -0.6% | 14.9% | 23.2 | -2.9 | 2.1
Cc1ccc(C)c(NC(=O)C(Sc2nc3ccccc3c(=O)n2CC(C)C)c2ccccc2)c1 (centres undefined) | 4.11µM* | 18.1% | 2.59µM* | -1.8 | 3.9 | 132.3
O=P(Cc1ccccc1)(c1ccccc1)c1ccccc1 | ? | 1.7% | ? | 4.9 | 13.1 | 3.6
CCOC(=O)c1c(C)[nH]c(C(=O)N/N=C/c2ccc(Br)cc2)c1C | 1.16µM* | -3.9% | 0.0231µM* | 13.9 | -2.9 | -9.5
COc1ccccc1NC(=S)N(Cc1ccco1)Cc1cc2cc(C)c(C)cc2[nH]c1=O | 4.11µM* | -24.3% | 5.17µM* | -54.3* | -23.6 | -22.4
CCN(CC)C(=O)C(Cc1ccccc1)N1C(=O)c2ccccc2C1=O (centres undefined) | ? | -2.4% | ? | -0.6 | 0.0 | -15.4
N=C(N)SCc1nc2ccccn2c1Br | ? | -3.1% | ? | -98.3* | -0.5 | -23.6
CCOC(=O)C1(Cc2ccccc2C)CCCN(C(=O)CSC)C1 (centres undefined) | ? | . | ? | 12.0 | -11.2 | 6.4
C=CCn1cc(CN2CCC(C(=O)Nc3cccc(-c4cccc(Cl)c4)c3)CC2)c(C)n1 | 16.4µM* | -3.4% | 16.4µM* | -5.6 | -4.8 | -11.4
CCN1/C(=C/c2ccc3ccccc3[n+]2CC)C=Cc2ccccc21 | 1.64µM* | 3.1% | 1.46µM* | -55.3* | -9.6 | -52.5*
CCOc1ccc(CN2CCN(Cc3ccc4c(c3)c3ccccc3n4CC)CC2)cc1 | ? | 20µM* | 14.6µM* | . | -12.6 | .
SMILES | DT40 TDP1 CPT | ClpP mod | TDP1 cell noCPT | IL-1B inflam inh | D3 ag | D3 antag
COc1ccc(-c2nn(-c3ccccc3)cc2CO)cc1OC | ? | 11.2µM* | -26.6% | -10.7 | 1.6 | 11.0
O=C(Nc1cccc(-c2csc(Nc3ccc(Cl)cc3)n2)c1)c1cccc(C(F)(F)F)c1 | ? | -7.5% | 20.6µM* | ? | 17.9 | 57.6
Cc1cc2n(n1)C(c1ccc3c(c1)OCO3)Nc1ccccc1-2 (centres undefined) | -14.0% | ? | -27.3% | -8.7 | 2.7 | 25.1
O=Cc1ccc(C(=O)OCC(=O)NC(=O)Nc2ccccc2F)cc1 | 5.2% | . | -11.3% | 10.4 | -1.2 | 2.7
C#CCOCCOCCOCCNc1nc(N2CCN(C(=O)[C@H](Cc3ccc(O)cc3)n3cc([C@@H](N)CC(C)C)nn3)CC2)nc(N2CCN(C(=O)[C@H](Cc3cc4ccccc4[nH]3)n3cc([C@@H](N)CC(C)C)nn3)CC2)n1 | -28.9% | -1.9% | -7.6% | 15.8 | 0.3 | -24.3
Cn1c(=O)c2c(-c3ccccc3)n(CCCO)cc2n(C)c1=O | -10.9% | -11.4% | -22.1% | . | -3.9 | .
Cc1ccc(C(C)C)c(OCC(O)CN(C)Cc2ccccc2)c1 (centres undefined) | 23.1µM* | . | ? | -85.2* | -7.0 | 12.8
Cc1ccccc1NC(=O)CSc1nnc2ccc(-c3cccnc3)nn12 | -24.8% | . | -6.9% | -22.2 | -1.4 | -3.8
CCOC(=O)CN1C(=O)NC2(CCCc3ccccc32)C1=O (centres undefined) | 5.4% | . | 2.4% | 17.9 | -15.0 | -68.4*
COc1ccc(CCNC(=O)c2cc3c(=O)[nH]c4ccc(C)cc4c3s2)cc1OC | 13µM* | 3.8% | 11.6µM* | . | -3.8 | .
